Experimental data reported in article PMC5540273 (PLoS ONE, 2017).

The compounds below were run on GAK. Settings: concentration: 1 μM, replicates: in singlicate; n = 1.
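Also: KINOMEscan kinase panel screen.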

In order of rising “%Inh” value:
1. CCn1c(-c2nonc2N)nc2c(C#CC(C)(C)O)nc(OC[C@H](N)c3ccccc3)cc21 [GSK943949]  0%
2. CCS(=O)(=O)c1ccc(OC)c(Nc2nccc(-c3c(-c4cccc(NC(=O)c5c(F)cccc5F)c4)nn4ncccc34)n2)c1 [GSK326180]  0%
3. Cc1cccc(NC(=O)Nc2ccc(Oc3ncnc4ccn(C)c34)cc2)c1  0%
4. O=C(Nc1ccccc1F)NC1CCN(c2ccnc(Nc3ccc(F)cc3)n2)CC1 [GSK1379800]  0%
5. CN(c1ccc(NC(=O)Nc2cc(C(F)(F)F)ccc2F)cc1)c1ccnc(Nc2ccc(S(N)(=O)=O)cc2)n1 [GW809893]  0%
6. COc1ccc(CNC(=O)NC2CCN(c3ccnc(Nc4ccc(F)cc4)n3)CC2)cc1 [GSK1379788]  0%
7. O=C(Nc1n[nH]c2cc(-c3ccoc3)ccc12)C1CC1 [SB-738481]  2%
8. O=C(Nc1cccc(-c2nn3ccccc3c2-c2ccnc(Nc3cccc(C(F)(F)F)c3)n2)c1)c1c(F)cccc1F [GSK292658]  3%
9. COc1cccc(-c2ccc3c(NC(=O)C4CC4)n[nH]c3n2)c1 [SB-710903]  3%
10. Nc1ncc(-c2ccc3nccc(-c4ccncc4)c3c2)cc1S(=O)(=O)N1CCOCC1 [GSK1627798]  6%
11. COc1cccc(C2=C(Nc3ccc(Cl)c(C(=O)O)c3)C(=O)NC2=O)c1 [SB-390769]  8%
12. COc1ccc(-c2coc3ccc(-c4nnc(SCc5ccc(OC)c(C(F)(F)F)c5)o4)cc23)cc1  10%
13. O=C(NC1CCN(c2ccnc(Nc3ccc(F)cc3)n2)C1)c1cc2ccccc2s1 (stereo not shown) [GSK1379716]  13%
14. Cn1cc(-c2ccc3c(c2)CCN3C(=O)Cc2cccc(F)c2)c2c(N)ncnc21 [GSK2603358]  16%
15. Fc1ccc(-c2ncn(C3CCNCC3)c2-c2ccnc(Oc3ccc(-c4ccccc4)cc3)n2)cc1 [SB-245391]  22%
16. Nc1ncc(-c2cccnc2)c2scc(-c3ccc4c(c3)CCN4C(=O)Cc3ccccc3)c12 [GSK683281]  23%
17. COc1ccc(Nc2nccc(N3CCC(NC(=O)Nc4cccc(OC)c4)C3)n2)cc1 (stereo not shown) [GSK1379742]  23%
18. NCCCC(NC(=O)c1cc(Br)c(-c2ccnc3[nH]ccc23)s1)c1ccccc1.O=C(O)C(F)(F)F.O=C(O)C(F)(F)F (stereo not shown) [GSK1287544]  23%
19. CN(C)S(=O)(=O)c1cc(-c2ccc3nccc(-c4cccc(S(N)(=O)=O)c4)c3c2)cnc1N [GSK1669921]  28%
20. O=C(Nc1cccc(-c2nn3ncccc3c2-c2ccnc(Nc3ccccc3)n2)c1)c1c(F)cccc1F [GSK198271]  31%
21. COc1cc(Nc2nccc(-c3c(-c4cccc(NC(=O)c5c(F)cccc5F)c4)nn4ncccc34)n2)cc(OC)c1OC [GSK327238]  31%
22. COc1cccc(C(=O)Nc2cccc(Oc3ccc4nc(NC(=O)C5CC5)cn4n3)c2)c1  33%
23. Cl.Cl.NCC(NCc1ccc(-c2ccnc3[nH]ccc23)s1)c1ccccc1 (stereo not shown) [GSK1321565]  34%
24. O=c1[nH]cc(-c2ccc(N3CCOCC3)cc2)c2sc(-c3cn[nH]c3)cc12 [GSK2276055]  34%
25. COc1ccc(Nc2nccc(NCCNC(=O)c3cc4ccccc4s3)n2)cc1 [GSK1379896]  42%
26. Cl.NC(=O)c1cccc(Nc2nccc(Nc3ccc(Oc4c(Cl)cccc4Cl)c(Cl)c3)n2)c1 [GW659009]  59%
27. C[C@@H](Oc1cc(-n2cnc3cc(-c4ccnc(NCCS(C)(=O)=O)c4)ccc32)sc1C(N)=O)c1ccccc1Cl [GSK907232]  64%
28. Cl.c1ccc(-c2ccc3c(Nc4ccc5[nH]ccc5c4)ccnc3c2)nc1 [GW440138]  64%
29. c1ccc(Oc2ccc(Nc3ccnc4cc(-c5ccc(CNCCN6CCOCC6)o5)ccc34)cc2)nc1 [GW567145]  82%
30. CN(C)Cc1ccc(-c2ccc3c(Nc4ccc(Oc5ccccn5)cc4)ccnc3c2)o1 [GW567148]  82%
31. Cl.Cl.NCC(C(=O)Nc1cc(Br)c(-c2ccnc3[nH]ccc23)s1)c1ccccc1 (stereo not shown) [GSK1269851]  83%
32. Oc1cc(Nc2ccnc3cc(I)ccc23)ccc1F [GW552771]  85%
33. Cc1cccc(Nc2nc(N[C@H]3CCNC3)ncc2C(N)=O)c1.Cl [GSK2197149]  86%
34. CCCCc1nn2ncccc2c1-c1ccnc(Nc2ccc(N3CCN(C)CC3)cc2)n1 [GW684941]  91.7%
35. CC(C)c1nc(-c2cccc(NS(=O)(=O)c3c(F)cccc3F)c2F)c(-c2ccnc(Nc3ccc(N4CCOCC4)nc3)n2)s1 [GSK2008607]  96.1%
36. COc1cc2c(cc1OCCN1CCNCC1)ncc1c3ccc(C#N)cc3[nH]c21  99.3%
37. c1ccc(-c2n[nH]cc2Nc2ccnc3ccccc23)nc1 [GW694077]  100%
